Values joined by “and” are separate entries in the source; they are usually repeats but may differ in a detail not shown here. Equal entries are not always repeated. Inconclusive results are not listed. Active and inactive are the calls of the source. Unless noted, calls come from the whole dose curve; as a rule, active = well fitted curve in the direction sought with a large enough effect; inconclusive = small, poorly fitted or top-dose-only effect, or another doubt; inactive = no such curve, though single readings can be large; an effect the other way counts as inactive or inconclusive.

We go through one molecule from PubChem BioAssay (NCATS).

The target of assay [1] is Thyroid hormone receptor beta (Homo sapiens) (UniProt P10828). Kind of assay: qHTS assay for small molecule agonists of thyroid hormone receptor beta signaling (AID 588545; calls by dose curve). The method in brief: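 Agonist activity was read as beta-lactamase CCF4 fluorescence (405 ex, 460/530 em), scaled between DMSO (0%) and 10 nM T3 (100%), then Hill-fitted for EC50 and efficacy. HEK 293 TR-UAS-bla cells in 2% charcoal/dextran FBS medium were exposed 18 h at 37 C.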
Thyroid hormone receptor beta (Homo sapiens), sequence (P10828 whole entry, looked up): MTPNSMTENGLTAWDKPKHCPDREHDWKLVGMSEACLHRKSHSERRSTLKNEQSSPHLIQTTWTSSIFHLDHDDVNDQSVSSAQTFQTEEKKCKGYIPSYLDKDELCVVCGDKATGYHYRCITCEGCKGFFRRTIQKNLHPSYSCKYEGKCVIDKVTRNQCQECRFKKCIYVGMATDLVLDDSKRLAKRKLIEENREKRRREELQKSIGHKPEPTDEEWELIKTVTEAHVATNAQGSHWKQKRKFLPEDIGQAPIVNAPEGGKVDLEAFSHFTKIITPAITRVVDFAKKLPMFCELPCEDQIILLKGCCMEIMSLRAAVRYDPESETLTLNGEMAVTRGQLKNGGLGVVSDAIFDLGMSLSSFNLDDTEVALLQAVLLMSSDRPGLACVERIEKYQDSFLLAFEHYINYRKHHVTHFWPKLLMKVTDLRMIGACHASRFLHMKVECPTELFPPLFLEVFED
For orientation: In qHTS, concentration-response curves come from the screen itself.

A short description of assay [2]: qHTS assay for small molecule antagonists of retinoid X receptor alpha signaling (AID 588546; active = well fitted inhibition curve with a large enough effect in the signal ratio, with a control signal flat, not every such curve was filed as active; the % refers to the signal ratio;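 note: cells stimulated with 9-cis-retinoic acid as agonist; % is set by controls: 0 for no effect and ±100 for the full control effect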). The conditions noted are these: HEK293T RXRa-UAS-bla, beta-lactamase ratio, antagonist mode; measured here: W530 green channel, cytotoxicity proxy. The method in brief:
(§1)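 Beta-lactamase reporter inhibition, read as CCF4 fluorescence ratio (ex 405, em 460/530 nm) after 2 h at RT. HEK293T UAS-bla cells, 2500/well, were stimulated with 9-cis-RA at 500 or 100 nM final alongside test compound for 18 h at 37 C.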

For assay [3], the target named is Retinoic acid receptor RXR-alpha (Homo sapiens) (UniProt P19793). Described as above. As to conditions: HEK293T RXRa-UAS-bla, beta-lactamase ratio, antagonist mode. The method in brief: as §1
Retinoic acid receptor RXR-alpha (Homo sapiens), sequence (P19793 whole entry, looked up): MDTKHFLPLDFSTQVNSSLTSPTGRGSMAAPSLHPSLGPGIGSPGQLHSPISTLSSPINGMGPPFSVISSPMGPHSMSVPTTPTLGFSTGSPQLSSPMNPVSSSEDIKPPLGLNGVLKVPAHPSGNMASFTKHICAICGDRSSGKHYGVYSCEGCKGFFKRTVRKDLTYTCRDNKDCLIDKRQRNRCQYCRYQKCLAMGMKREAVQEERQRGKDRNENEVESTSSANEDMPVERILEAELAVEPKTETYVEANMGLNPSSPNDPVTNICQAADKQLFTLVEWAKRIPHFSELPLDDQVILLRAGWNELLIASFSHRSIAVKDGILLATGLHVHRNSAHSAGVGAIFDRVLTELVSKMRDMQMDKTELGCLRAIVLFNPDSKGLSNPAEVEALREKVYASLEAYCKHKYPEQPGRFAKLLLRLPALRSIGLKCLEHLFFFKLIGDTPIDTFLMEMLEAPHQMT
For assay [4], the target named is Thyroid hormone receptor beta (Homo sapiens) (UniProt P10828). Put plainly: qHTS assay for small molecule antagonists of thyroid hormone receptor beta signaling (AID 588547; active = well fitted inhibition curve with a large enough effect in the signal ratio, with a control signal flat, not every such curve was filed as active; the % refers to the signal ratio;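 note: cells stimulated with 0.4 nM T3 agonist during compound exposure; series mostly up to about 77 µM; % is set by controls: 0 for no effect and ±100 for the full control effect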). The conditions noted are these: TR-UAS-bla HEK293, beta-lactamase ratio, antagonist mode, 18 h. The method in brief: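 TR-UAS-bla GripTite HEK293 cells in 2% charcoal/dextran FBS medium; compounds 0.59 nM to 92 uM with T3 at 0.4nM final, 18 h at 37 C. Beta-lactamase read by CCF4 fluorescence (460/530 nm); Hill fits gave IC50 and efficacy.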

Assay [5] addresses Voltage-gated inwardly rectifying potassium channel KCNH2 (Homo sapiens) (UniProt Q12809). Put plainly: qHTS Assay for Small Molecule Inhibitors of the Human hERG Channel Activity (AID 588834).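 Note: top concentration of the series differs between compounds; % is set by controls: 0 for no effect and ±100 for the full control effect; lower thallium flux fluorescence means stronger hERG block; nearly all actives have a fitted effect of over 50% in size.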 The procedure, abridged: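 Concentration-response qHTS measuring drop in thallium-sensitive dye signal. U2OS cells carrying BacMam hERG; compound exposure ~10 min, then stimulation buffer and 2 min read at 1 sec intervals.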

The nature of assay [6]: qHTS assay for small molecule agonists of the antioxidant response element (ARE) signaling pathway (AID 651741; active = well fitted activation curve with a large enough effect in the signal ratio; the % refers to the signal ratio; note: potency is the fitted concentration of half-maximal effect). The method in brief:
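HepG2 ARE-bla cells plated at 2,000 cells/well and incubated 5 h at 37 C/5% CO2 received 23 nL compound in DMSO. After 16 h at 37 C, LiveBLAzer B/G FRET substrate was applied for 2 h at room temperature and fluorescence read.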

Assay [7] is described as follows: qHTS assay for small molecule activators of the p53 signaling pathway (AID 651743; active = well fitted activation curve with a large enough effect in the signal ratio, not every such curve was filed as active; the % refers to the signal ratio; note: series mostly up to about 92 µM; % of control where 0% means no effect). As to conditions: HCT-116 p53RE-bla, beta-lactamase FRET ratio, 16 h; stronger effect = higher value. The method in brief: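 HCT-116 p53RE-bla, 4,000 cells/well; 5 h settle; cpd/DMSO 16 h, 37 C; LiveBLAzer B/G 2 h RT; fluorescence intensity.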
A short description of assay [8]: qHTS assay for small molecule activators of the nuclear factor-kappa B (NF-kB) signaling pathway (AID 651749; active = well fitted activation curve with a large enough effect in the signal ratio; the % refers to the signal ratio; note: series mostly up to about 77 µM; % of control where 0% means no effect). As to conditions: NF-kB-bla ME-180 cells, beta-lactamase FRET ratio, 16 h; stronger effect = higher value. The procedure, abridged:
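Incubation lasted 16 hr at 37C in 5% CO2 after 23 nL compound addition to ME-180 NF-kB-bla cells. Activation appears as beta-lactamase-mediated FRET loss.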

Assay [9] is described as follows: qHTS assay for environmental chemicals that activate the Aryl hydrocarbon Receptor (AhR) signaling pathway (AID 651777). Note: % of control where 0% means no effect; nearly all actives have a fitted effect of over 15% in size. As to conditions: 1A2-DRE human hepatoma cells, luciferase, 24 h; stronger effect = higher value. The method in brief:
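Human hepatoma 1A2-DRE cells, stably carrying a dioxin response element and CYP1A2 promoter driving luciferase, were exposed to compounds for 24 hr at 37 C and 5% CO2. Luciferase signal was then read after 30 min One-Glo at room temperature.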

Assay [10] addresses Peroxisome proliferator-activated receptor alpha (Homo sapiens) (UniProt Q07869). Kind of assay: qHTS assay for small molecule agonists of the peroxisome proliferator-activated receptor alpha (PPARalpha) signaling pathway (AID 651778). Note: % of control where 0% means no effect. The conditions noted are these: PathHunter PPARalpha complementation, chemiluminescence, 6 h; stronger effect = higher value. The method in brief:
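Enzyme-fragment complementation assay in which ligand-bound PPARalpha translocates and forms an active enzyme that generates chemiluminescence. Cells were plated overnight, exposed to compound for 6 hr at 37 C, and then given detection reagent for 60 min at room temperature.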

The target in assay [11] is Nuclear receptor ROR-gamma (Homo sapiens) (UniProt P51449). Put plainly: qHTS assay for small molecule antagonists of the retinoid-related orphan receptor gamma (ROR-gamma) signaling pathway (AID 651802).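 Note: CHO cells with doxycycline-induced ROR-gamma expression; series mostly up to about 92 µM; % is set by controls: 0 for no effect and ±100 for the full control effect; nearly all actives have a fitted effect of over 60% in size.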 The method in brief: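 Antagonism is scored as a fall in luminescence from a RORE-luciferase reporter in CHO cells expressing ROR under a TET-inducible promoter, measured 16hr after doxycycline induction in the presence of compound.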
Nuclear receptor ROR-gamma (Homo sapiens), sequence (P51449 whole entry, looked up): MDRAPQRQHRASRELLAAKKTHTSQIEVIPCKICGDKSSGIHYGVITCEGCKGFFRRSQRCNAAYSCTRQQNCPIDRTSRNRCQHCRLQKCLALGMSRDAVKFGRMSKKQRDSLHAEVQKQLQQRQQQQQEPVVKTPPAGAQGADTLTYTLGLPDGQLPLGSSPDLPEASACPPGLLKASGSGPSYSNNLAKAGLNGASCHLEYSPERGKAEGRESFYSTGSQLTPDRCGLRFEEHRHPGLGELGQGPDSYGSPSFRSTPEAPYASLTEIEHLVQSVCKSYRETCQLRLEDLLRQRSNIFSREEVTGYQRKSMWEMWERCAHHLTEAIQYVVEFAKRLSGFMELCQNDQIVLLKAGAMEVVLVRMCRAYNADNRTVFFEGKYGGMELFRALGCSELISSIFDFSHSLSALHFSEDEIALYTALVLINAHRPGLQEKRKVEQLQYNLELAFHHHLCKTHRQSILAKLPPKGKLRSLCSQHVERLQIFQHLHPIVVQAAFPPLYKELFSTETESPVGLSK

Assay [12] can be described thus: qHTS assay for small molecule agonists of the antioxidant response element (ARE) signaling pathway measured by Nrf2-dependant transcriptional activity (AID 720636; active = well fitted curve in the direction sought with a large enough effect in the repeat runs; an effect the other way counts as inactive or inconclusive; note: % of control where 0% means no effect). The method in brief: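 ARE-luc HepG2 cells carrying an Nrf2-responsive luciferase reporter were plated in medium with 1% dialyzed FBS, left 6 hr at 37 C to attach, then exposed to compound for 16 hr. Luciferase luminescence was read after ONE-Glo addition.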

The nature of assay [13]: qHTS assay for small molecule antagonists of the retinoid-related orphan receptor gamma (ROR-gamma) signaling pathway - cell viability counter screen (AID 720652; active = well fitted curve in the direction sought with a large enough effect in the repeat runs; an effect the other way counts as inactive or inconclusive;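 note: CHO reporter cells with doxycycline-induced ROR-gamma expression; series mostly up to about 92 µM; compound exposure lasted 16 hr before ATP read; % is set by controls: 0 for no effect and ±100 for the full control effect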). The procedure, abridged:
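Cytotoxicity is quantified via intracellular ATP (CellTiter-Glo luminescence) in doxycycline-induced CHO ROR response element-luciferase reporter cells treated with compound for 16 hr at 37 C, 5% CO2.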

The nature of assay [14]: qHTS assay for small molecule agonists of the antioxidant response element (ARE) signaling pathway measured by Nrf2-dependant transcriptional activity - cell viability counter screen (AID 720653; active = well fitted curve in the direction sought with a large enough effect in the repeat runs; an effect the other way counts as inactive or inconclusive; note: % is set by controls: 0 for no effect and ±100 for the full control effect). As to conditions: ARE-bla HepG2 viability, CellTiter-Glo ATP luminescence, 16 h; stronger effect = lower value. The method in brief:
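ARE-bla HepG2 cells treated with compounds for 16 h at 37C; this counter screen measures viability as intracellular ATP by CellTiter-Glo luminescence after 30 min at room temperature.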

A short description of assay [15]: qHTS assay for cell viability of HEK293 cells (AID 743288). Note: % is set by controls: 0 for no effect and ±100 for the full control effect; nearly all actives have a fitted effect of over 50% in size. As to conditions: ATP luminescence (CellTiter-Glo), 18 h, stronger effect = lower value. The procedure, abridged: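 Environmental chemicals tested in qHTS format against parental HEK293 cells; 18 h treatment, 37 C; read-out ATP luminescence (CellTiter-Glo), 30 min RT development.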
The nature of assay [16]: qHTS assay for cell viability of the p53RE-bla HCT-116 cell line (AID 743292). Note: % is set by controls: 0 for no effect and ±100 for the full control effect; nearly all actives have a fitted effect of over 55% in size. The procedure, abridged: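 CellSensor p53RE-bla HCT-116 cells, 4,000/well, preincubated 5 h at 37 C, then exposed to compounds in DMSO for 16 h at 37 C. Viability read as CellTiter-Glo luminescence (intracellular ATP) after 30 min at room temperature.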
The nature of assay [17]: Primary qHTS for inhibitors of nuclear receptor binding SET domain protein 2 (NSD2) in an RCH-ACV wild type WT cells (2C) (AID 1645877). Note: potency is the fitted concentration of half-maximal effect; nearly all actives have a fitted effect of over 70% in size.
The target of assay [18] is Glutathione peroxidase 1 (Homo sapiens) (UniProt P07203). Kind of assay: Primary qHTS Assay for Inhibitors of Recombinant Selenoprotein Glutathione Peroxidase 1 (GPX1) (AID 1845191). Note: % is set by controls: 0 for no effect and ±100 for the full control effect; nearly all actives have a fitted effect of over 65% in size. The procedure, abridged:
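GR-coupled assay: compounds preincubated 30 min at room temperature with GPX1, then reaction started with CHP; final 10 nM GPX1, 1 mM GSH, 0.5 mM CHP, 0.5 mM NADPH, 100 nM GR, 0.01% BSA, pH 7.5 Tris buffer. NADPH fluorescence (340/450 nm) read at 0 and 15 min.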

Assay [19] is described as follows: qHTS drug screen for cell cycle checkpoint inhibitors in PARPi-resistant BRCA-mutant ovarian cancer cell lines. (AID 1963452; calls by dose curve). As to conditions: PEO1/OlaR viability, CellTiter-Glo luminescence, 96 h, stronger effect = lower value. The procedure, abridged:
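PEO1, PEO4 and PEO1/OlaR ovarian cancer cells, 600 per well, exposed 96 h at 37C to a dilution series. Viability read by CellTiter-Glo luminescence, normalized to DMSO and empty wells; activity summarized as Z-AUC.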

Peroxisome proliferator-activated receptor alpha (Homo sapiens), sequence (Q07869 whole entry, looked up, the tested form may be a part): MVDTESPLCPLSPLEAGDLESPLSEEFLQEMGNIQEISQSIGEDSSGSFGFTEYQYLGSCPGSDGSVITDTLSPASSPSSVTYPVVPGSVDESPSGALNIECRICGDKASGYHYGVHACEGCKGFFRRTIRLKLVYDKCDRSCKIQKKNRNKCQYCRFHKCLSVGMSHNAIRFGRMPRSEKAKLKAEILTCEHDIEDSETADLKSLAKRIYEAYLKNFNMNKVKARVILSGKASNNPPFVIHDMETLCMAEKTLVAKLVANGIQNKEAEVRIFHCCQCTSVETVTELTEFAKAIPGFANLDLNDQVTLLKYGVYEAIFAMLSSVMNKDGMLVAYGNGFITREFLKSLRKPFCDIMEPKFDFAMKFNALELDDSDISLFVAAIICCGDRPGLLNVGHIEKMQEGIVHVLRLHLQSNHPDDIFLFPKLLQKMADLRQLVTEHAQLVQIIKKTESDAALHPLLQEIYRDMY
Glutathione peroxidase 1 (Homo sapiens), sequence (P07203 whole entry, looked up): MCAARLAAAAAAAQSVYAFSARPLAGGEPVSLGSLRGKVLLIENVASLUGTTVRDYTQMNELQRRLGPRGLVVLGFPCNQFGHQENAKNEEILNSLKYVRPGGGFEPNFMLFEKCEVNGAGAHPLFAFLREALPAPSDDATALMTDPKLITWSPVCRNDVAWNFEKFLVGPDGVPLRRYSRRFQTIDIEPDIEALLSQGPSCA
Voltage-gated inwardly rectifying potassium channel KCNH2 (Homo sapiens), sequence (Q12809 whole entry, looked up): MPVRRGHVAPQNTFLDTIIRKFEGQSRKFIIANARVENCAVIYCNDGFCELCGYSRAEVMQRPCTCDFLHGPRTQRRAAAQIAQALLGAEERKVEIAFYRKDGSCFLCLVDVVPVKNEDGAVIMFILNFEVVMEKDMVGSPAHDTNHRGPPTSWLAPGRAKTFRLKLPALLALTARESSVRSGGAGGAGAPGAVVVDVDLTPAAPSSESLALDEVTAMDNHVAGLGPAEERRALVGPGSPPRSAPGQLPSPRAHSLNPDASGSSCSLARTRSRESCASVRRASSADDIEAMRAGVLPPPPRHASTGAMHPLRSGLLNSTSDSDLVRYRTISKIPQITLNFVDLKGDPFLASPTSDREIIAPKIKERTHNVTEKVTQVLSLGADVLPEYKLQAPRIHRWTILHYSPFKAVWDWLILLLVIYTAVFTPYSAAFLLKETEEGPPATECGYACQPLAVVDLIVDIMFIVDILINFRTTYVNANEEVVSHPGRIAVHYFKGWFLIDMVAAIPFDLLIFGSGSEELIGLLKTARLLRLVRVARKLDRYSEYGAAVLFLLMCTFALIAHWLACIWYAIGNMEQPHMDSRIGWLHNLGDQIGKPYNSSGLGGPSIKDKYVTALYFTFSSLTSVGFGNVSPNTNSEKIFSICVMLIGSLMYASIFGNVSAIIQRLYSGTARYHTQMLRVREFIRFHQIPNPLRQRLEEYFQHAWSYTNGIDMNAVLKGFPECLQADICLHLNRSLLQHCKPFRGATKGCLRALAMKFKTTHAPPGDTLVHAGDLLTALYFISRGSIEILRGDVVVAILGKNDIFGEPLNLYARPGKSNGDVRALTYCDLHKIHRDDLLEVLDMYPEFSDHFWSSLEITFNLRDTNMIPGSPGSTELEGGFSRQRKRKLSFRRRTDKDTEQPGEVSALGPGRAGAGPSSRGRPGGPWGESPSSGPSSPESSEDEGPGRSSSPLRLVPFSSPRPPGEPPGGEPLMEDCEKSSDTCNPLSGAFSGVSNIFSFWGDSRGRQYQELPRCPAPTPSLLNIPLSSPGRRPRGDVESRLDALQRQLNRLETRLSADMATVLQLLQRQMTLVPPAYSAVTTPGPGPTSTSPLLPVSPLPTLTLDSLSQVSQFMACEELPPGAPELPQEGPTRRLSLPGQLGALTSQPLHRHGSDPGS

In the case of `CO[C@H]1/C=C/O[C@@]2(C)Oc3c(C)c(O)c4c(O)c(c(/C=N/N5CCN(C)CC5)c(O)c4c3C2=O)NC(=O)/C(C)=C\C=C\[C@H](C)[C@H](O)[C@@H](C)[C@@H](O)[C@@H](C)[C@H](OC(C)=O)[C@@H]1C`, the outcome in assay [1], in assay [5], in assay [11], in assay [12], in [13] and in [16] was inactive. In addition, the max response was 12.2% and 0.217% in assay [2]; -24.8% (inactive) and 0.888% (inactive) in assay [3]; -9.67% (inactive) and -6.67% (inactive) in [10]; -3.19% (inactive) and -26% (inactive) in assay [14]; -14.9% (inactive) and -19.1% (inactive) in [15]. Further, the activity change % (negative = inhibition) in [4] was 4.86% (inactive) and -12.3% (inactive). Further, the values for the Potency in assay [6] and in assay [17] were 54.5 µM (active) and 16.6 µM (active), respectively. In addition, the activation in assay [7] is -10.4% (inactive) and -9.54% (inactive); in assay [8], -0.981% (inactive) and -2.03% (inactive); in assay [9], 0.185% (inactive) and -0.0706% (inactive). Also, in assay [18], the Potency result was “inactive”. In addition, the Z-AUC in assay [19] is 1.24 (inactive); in assay [19] (measured here: PEO1 parental Z-AUC), 1.13; in assay [19] (measured here: PEO4 Z-AUC) it was 1.29.
